High-throughput results: PubChem BioAssay, The Scripps Research Institute Molecular Screening Center
Hits are enriched below; roughly 2.3% of the tested compounds scored in any of these assays.
CHRM1 agonist: human M1 muscarinic receptor agonists, primary screen, Fluo-8 calcium fluorescence, CHO-K1 cells, HTS; 360,000 tested, 0.33% active; CHO-K1 hM1, agonist mode; 0% DMSO, 100% acetylcholine EC100; activation, % at 3 µM; AID 588814, 2011;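 active = activation above the run's mean compound activation plus 3 SD, cut at about 16% in these data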;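 also: peak over basal fluorescence ratio within a 140 s kinetic read after compound addition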
Target sequence (P11229 whole entry, looked up): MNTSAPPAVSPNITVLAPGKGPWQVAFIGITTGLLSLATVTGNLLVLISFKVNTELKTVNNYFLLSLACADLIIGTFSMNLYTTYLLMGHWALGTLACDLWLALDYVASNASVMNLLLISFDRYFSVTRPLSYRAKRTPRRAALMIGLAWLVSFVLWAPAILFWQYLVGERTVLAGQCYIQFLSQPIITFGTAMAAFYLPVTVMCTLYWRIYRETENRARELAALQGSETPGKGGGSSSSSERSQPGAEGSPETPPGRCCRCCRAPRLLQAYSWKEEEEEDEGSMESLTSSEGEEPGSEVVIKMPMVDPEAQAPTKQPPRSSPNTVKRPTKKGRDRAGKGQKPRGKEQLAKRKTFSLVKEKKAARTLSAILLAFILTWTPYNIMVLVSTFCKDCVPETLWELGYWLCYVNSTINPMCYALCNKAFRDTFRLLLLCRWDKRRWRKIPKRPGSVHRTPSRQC
CHRM1 PAM: human M1 muscarinic receptor positive allosteric modulators, primary screen, CHO-K1 cells, Fluo-8 calcium fluorescence, 1536-well; activation, % at 3 µM; CHO-K1 hM1, ACh EC20; 0% = ACh EC20, 100% = maximal ACh; 360,000 tested, 0.088% active; AID 588819, 2011; in the data active = activation above about 19%, passing the limit was not always enough
M1 ag parental: counter-screen for M1 agonists: effect in parental CHO-K1 cells; activation, % at 3 µM; 360,000 tested, 0.48% active; AID 602248, 2012; Fluo-8 calcium fluorescence; scaled to maximal ATP response, vehicle zero; in the data active = activation above about 15%;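 also: untransfected CHO-K1 host cells lacking M1 receptor as counterscreen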
M1 antag: human M1 muscarinic receptor antagonists, primary screen, CHO-K1 cells, Fluo-8 calcium fluorescence, 1536-well | CHO-K1 hM1, ACh EC80 antagonist | 360,000 tested, 1.3% active | Muscarinic acetylcholine receptor M1 (Homo sapiens), P11229 | inhibition, % at 3 µM | AID 588852, 2011;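 active = percent inhibition above its own plate's cutoff, namely the mean of that plate's compound wells plus 3 SD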;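 also: peak over basal fluorescence ratio during 140 s after agonist addition; 0% = ACh EC80 plus DMSO and 100% = DMSO alone without agonist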
M1 PAM parental: nonselective calcium activators in parental CHO-K1 cells, primary screen, counter-screen for M1 PAM project, cell-based, Fluo-8 calcium fluorescence, full deck, 1536-well | ATP EC20; 0% at ATP EC20, 100% at ATP max | activation, % at 3 µM | 360,000 tested, 0.02% active | AID 602247, 2012;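 active = activation above the run cutoff, the mean activation of all test compounds plus 3 SD, cut at about 40% in these data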;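 also: peak over basal fluorescence ratio in a 140 s read after ATP addition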
CHO-K1 Ca antag: M1 antagonist counterscreen hit in parental CHO-K1 cells. ATP-induced calcium, Fluo-8 fluorescence. inhibition, % at 3 µM. 360,000 tested, 0.6% active;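 active = inhibition above a per-plate cutoff, the plate's mean sample inhibition plus 3 SD, cut at about 24% in these data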;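 also: 0% = DMSO plus EC80 ATP and 100% = DMSO alone without ATP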
An asterisk follows results filed as active; . = no result given.

SMILES	CHRM1 agonist	CHRM1 PAM	M1 ag parental	M1 antag	M1 PAM parental	CHO-K1 Ca antag
CCOC(=O)c1cc2c(c(CCO)n1)[C@@H](CCO)N(S(=O)(=O)C(C)(C)C)C2	-2	-1	1	-4	21	-14
c1ccc(OCCOCCN2CCN(C(c3ccccc3)c3ccccc3)CC2)cc1	-8	-23	1	100*	13	-9
CCCCOc1ccc(C(=O)N/C(=C\c2ccc(OC)cc2)C(=O)OCc2ccco2)cc1	-3	2	16*	-6	23	-19
CC(CCc1ccc(O)cc1)NCCC(c1ccccc1)c1ccccc1 (stereo not drawn)	-5	-26	2	45*	-15	2
COc1ccc(CNC(=O)CS(=O)CC(=O)O)cc1OC (stereo not drawn)	0	-6	0	13	-10	2
CC(C)CN1C(=O)C(=O)N(CC(=O)N2c3ccccc3NC(=O)CC2C)C1=O (stereo not drawn)	-1	8	1	-12	9	-13
Cc1nnc(Nc2ccc(C(=O)N3CCOCC3)cc2)c2ccccc12	0	27*	0	-45	19	-20
O=C(NCCCc1ccccc1)c1cncc(Br)c1	-2	-7	4	6	-1	-9
O=C(NCCCn1ccnc1)C1c2ccccc2Oc2ccccc21	-6	-25	0	24*	19	13
Cc1ccc(-c2csc(NC(=O)CSC3=NCCS3)n2)cc1	-6	-10	0	4	-6	25*
CC(=O)c1cccc(NC(=O)CCc2nnc3ccc(N4CCOCC4)nn23)c1	-3	1	0	6	18	-21
O=C(NC1CCCC1)C1CCN(C(=O)NCc2ccccc2)CC1	-3	11	1	-6	16	-10
C/C=C(\C)C(=O)NCCN1C2=NC[C@H](C)N2C[C@@H]1Cc1ccc(OC)cc1	-14	-9	0	5	1	-6
O=C(NCc1ccc(Cl)c(Cl)c1)c1cc(C2CCCCN2C(=O)c2ccccc2)on1 (stereo not drawn)	-6	-7	0	3	2	8
O=S(=O)(NC1CCCCC1)c1ccc(N2CCOCC2)nc1	-1	8	19*	-5	20	-4
COC(=O)C1=C(C)N(Cc2ccco2)C(=O)/C1=C\c1ccc([N+](=O)[O-])cc1	4	-3	17*	20	19	8
CC(C)c1ccc(-n2c(-c3ccccc3)c[n+]3c2CCc2ccccc2-3)cc1	-13	-21	11	26	1	32*
CC(=O)N1CCN(c2ccccc2NC(=O)c2ccc(C#N)cc2F)CC1	-3	0	13	12	5	-5
COc1ccc([C@H]2C[C@@H](O)[C@H](n3cc(C4CC4)nn3)CN2C(=O)C2CCCCC2)cc1	-1	6	0	-5	17	-13
O=C(Cc1c(O)c2ccccc2[nH]c1=O)OC1CCCCC1	-3	5	-1	-6	-6	25*
C#CCN1C(=O)S/C(=C/C=C/c2ccc(N(C)C)cc2)C1=O	36*	-18	9	47*	3	13
CCCC1(C(=O)OCC)NC(c2ccc(OC)cc2OC)C2C(=O)N(c3ccc4c(c3)OCCO4)C(=O)C21 (stereo not drawn)	-1	1	1	1	-4	46*
CCOC(=O)[C@]12CCC=C1N(Cc1ccc3c(c1)OCO3)C(=O)[C@H](CC(=O)NCc1ccccc1)C2	.	.	0	.	-7	-10
COc1ccc(-c2coc3c(C(=O)Nc4cc(OC)c(OC)c(OC)c4)cccc23)c(C)c1	-2	-22	2	45*	-2	-5
Cn1c(=O)oc2cc(S(=O)(=O)NCCC(=O)N3CCN(c4ccccc4F)CC3)ccc21	-4	-4	3	11	-7	-2
SMILES	CHRM1 agonist	CHRM1 PAM	M1 ag parental	M1 antag	M1 PAM parental	CHO-K1 Ca antag
CC1CCCCC12NC(=O)N(CC(=O)NCc1cccs1)C2=O (stereo not drawn)	-5	1	2	-5	-5	25*
O=C(c1cc2ccccc2cc1O)N1CCCC1	-3	5	19*	-10	2	1
CC(=O)C1CCC2C3C=CC4=CC(=O)CCC4(C)C3CCC12C (stereo not drawn)	-5	-3	1	-14	15	-6
CN(C(=O)COC(=O)C1CCN(S(=O)(=O)c2ccc3c(c2)OCCO3)CC1)C1CCCCC1	-6	-5	0	17	-20	26*
CCC1CCCCN1CCCNC(=O)CSc1nc2nc(C)c(Cc3ccccc3)c(C)n2n1 (stereo not drawn)	-13	-28	0	25*	21	-5
Cc1cc(C)n2nc(CCCO)nc2n1	-3	11	0	-8	3	-9
Cc1ccc(NC(=O)CC2Oc3ccc(C)cc3NC2=O)cc1 (stereo not drawn)	-2	10	0	-13	0	9
CCN1CCN(S(=O)(=O)c2cc(OC)ccc2OC)CC1	-4	-5	0	10	-12	20
COc1ccc(C(=O)NNC(=S)NC(=O)c2cccs2)cc1	10	-9	14	12	6	-25
CC(C)OCCCNc1ncnc2c1[nH]c1ccccc12	2	-29	16*	39*	-11	-14
Cc1cc(/C=C(\C#N)C(=O)Nc2ccc(F)cc2)c(C)n1-c1ccc(N2CCOCC2)c([N+](=O)[O-])c1	-2	10	1	-8	16	-8
CN(C)CC/C=C1/c2cc(F)ccc2CSc2ccc(F)cc21	-8	-21	1	100*	22	-11
COc1ccc(NS(=O)(=O)c2cc(N/C(=N\S(=O)(=O)c3ccccc3)c3ccc(F)cc3)ccc2Cl)cc1	-5	4	3	-2	29	-12
CON(C)C(=O)CC1(CN(Cc2ccccc2)C(=O)OC(C)(C)C)CCCCC1	-1	-1	-1	5	3	-17
CC1c2cc3c(cc2CCN1C(=O)c1ccc(C(F)(F)F)cc1)OCCCO3 (stereo not drawn)	-5	-23	4	34*	-10	-18
CC1CCCN(S(=O)(=O)c2ccc(C(=O)Nc3nnc(-c4ccccn4)o3)cc2)C1 (stereo not drawn)	-4	0	0	0	-9	18
CCOC(=O)c1cnc2c(c(C)nn2C)c1Oc1cc(Cl)cc(Cl)c1	-3	3	0	-8	26	-8
CCCCC(=O)Nc1ccc(C(=O)Nc2cccnc2)cc1	-3	3	1	1	-2	11
CNS(=O)(=O)c1ccc(NS(=O)(=O)c2ccccc2F)cc1	-1	15	0	-19	18	-10
